Only some compounds are listed: those with a hit (about 2.8% of all), similar ones and a draw of the others.
KDM5B inhibitor: Primary screen for KDM5B Histone Demethylases FDH-coupled qHTS | Lysine-specific demethylase 5B (Homo sapiens), Q9UGL1 | Potency, µM (highest dose often 57.7 µM), actives largely listed as inhibitors | 220,000 tested, 2.6% active | KDM5B demethylase, FDH-coupled NADH fluorescence (FDH is formaldehyde dehydrogenase); further: potency means the concentration at half of the fitted maximal effect; 0% is about no effect; nearly all actives have a fitted effect of over 70% in size
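Coupled FDH/NAD⁺ fluorescence readout. KDM5BΔAP 200 nM final; compound titration, 10 min RT preincubation; substrate mix 12.5 µM H3K4me3, 25 µM 2-OG, 50 µM Fe(II), 100 µM ascorbate, 0.25 mM NAD⁺, 0.25 U/mL FDH; ΔRFU over 30 min.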
SNCA expr inh: Primary qHTS assay for inhibitors of alpha-synuclein gene (SNCA) expression; HEK-293 SNCA-luciferase knock-in, luminescence, 24 h; Potency, µM (highest dose often 57.2 µM), for the others: at the highest dose activity change, negative = inhibition, usual class: inhibitors; 140,000 tested, 0.17% active;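 further: potency means the concentration at half of the fitted maximal effect; plate controls were DMSO cells for no effect and cell-free wells for full effect; nearly all actives have a fitted effect of over 45% in size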
SNCA viab count: GF-AFC viability counterscreen for inhibitors of alpha-synuclein gene (SNCA) expression; AID 1671193, 2021; HEK-293-SNCA-luc viability, GF-AFC fluorescence, 24 h; 150,000 tested, 0.12% active; Potency, µM (highest dose often 57.1 µM), for the others: top-dose activity change, negative = cytotoxicity, hits mostly cytotoxic;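 further: potency means the concentration at half of the fitted maximal effect; 0% = DMSO-treated cells and -100% = medium-only wells without cells; nearly all actives have a fitted effect of over 30% in size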
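HEK-293-SNCA-luc cells (1500/well) plated 24 h, then exposed 24 h to a dilution series; GF-AFC added 30 min at 37C, fluorescence 405/540 nm; normalised to medium-only and DMSO wells, Hill fit.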
IP6K1 inh: Primary qHTS assay for small molecule inhibitors of Inositol hexaphosphate kinase 1 (IP6K1); Inositol hexakisphosphate kinase 1 (Homo sapiens), Q92551; IP6K1 kinase, ADP-Glo luminescence, 2 h; active compounds read low; activity change, % (series mostly up to about 58 µM); 140,000 tested, 0.81% active; AID 1645851, 2021; in the data active means activity change below about -25%; further: on the % scale 0 is the no-effect control and ±100 the full control effect
Target sequence (Q92551 whole entry, looked up): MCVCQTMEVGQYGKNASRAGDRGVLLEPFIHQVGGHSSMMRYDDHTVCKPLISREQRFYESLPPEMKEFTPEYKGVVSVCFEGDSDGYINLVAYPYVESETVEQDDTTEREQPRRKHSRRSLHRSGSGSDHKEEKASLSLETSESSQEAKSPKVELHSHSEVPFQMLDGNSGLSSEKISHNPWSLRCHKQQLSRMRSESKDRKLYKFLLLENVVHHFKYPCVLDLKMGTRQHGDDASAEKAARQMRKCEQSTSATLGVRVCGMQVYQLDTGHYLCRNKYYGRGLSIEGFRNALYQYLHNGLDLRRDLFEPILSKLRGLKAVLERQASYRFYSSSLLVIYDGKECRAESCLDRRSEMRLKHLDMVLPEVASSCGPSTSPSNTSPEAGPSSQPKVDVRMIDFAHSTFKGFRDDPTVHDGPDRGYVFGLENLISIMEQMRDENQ
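ADP-Glo luminescence measures ADP made by human IP6K1 during a 2 h RT reaction with ATP/IP6 (mix at 1.3 mM/130 uM); top library doses 57.5 and 19.1 uM final.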
IP6K1 conf: Confirmatory qHTS assay for small molecule inhibitors of Inositol hexaphosphate kinase 1 (IP6K1); shares compounds with IP6K1 inh; recombinant IP6K1 kinase, ADP-Glo luminescence, 2 h; Potency, µM (top dose mostly 49 µM), for inactives: top-dose activity change, negative = inhibition, actives largely listed as inhibitors; 1,200 tested, 13% active; AID 1645852, 2021; further: potency means the concentration at half of the fitted maximal effect; on the % scale 0 is the no-effect control and ±100 the full control effect; nearly all actives have a fitted effect of over 65% in size
An asterisk follows results filed as active; [ ] = another dose, or the depositor's remark. Unless noted, the call rests on the fitted dose curve; in most records, active means well fitted curve in the direction sought with a large enough effect; inconclusive means small, poorly fitted or top-dose-only effect, or another doubt; inactive means no such curve, though single readings can be large; an effect the other way counts as inactive or inconclusive.

Results for COc1cc(S(=O)(=O)N2CCc3c(nc[nH]c3=O)C2)c(OC)cc1C ?
KDM5B inhibitor: inactive; SNCA expr inh: 16%; SNCA viab count: 1%; IP6K1 inh: -30*; IP6K1 conf: -4%

Results for CC1(COc2ccccc2)COc2ccc(C(=O)NCc3ccc4c(c3)OCO4)cc2N1 (configuration not stated) ?
KDM5B inhibitor: inconclusive; SNCA expr inh: inconclusive; SNCA viab count: -19%[87.6 µM]; IP6K1 inh: 10

How did CC(=O)NO do in these assays?
SNCA expr inh: -26%[25.6 µM]; SNCA viab count: -16%[23.9 µM]; IP6K1 inh: -28*; IP6K1 conf: -7%

How did CC(C(=O)N1CCc2ccccc2C1)N(C)CC(=O)Nc1ccc(Cl)c(C(F)(F)F)c1 (configuration not stated) do in these assays?
KDM5B inhibitor: inactive

What do the screens show for `COC(=O)c1ccoc1COC(=O)c1ccc2c(c1)CCCC2`?
KDM5B inhibitor: inactive

What do the screens show for `Cn1cc(-c2cnc3[nH]cc(CC(=O)Nc4ccccc4Cl)c3c2)cn1`?
KDM5B inhibitor: 32µM*; SNCA expr inh: 44%[87.6 µM]; SNCA viab count: 6%[87.6 µM]; IP6K1 inh: -26*; IP6K1 conf: inconclusive

How did NC(=O)CN1c2ccc(F)cc2-c2ccccc2S1(=O)=O do in these assays?
KDM5B inhibitor: inactive

Results for N#CC1(C#N)CC1(C#N)C(N)=O (configuration not stated) ?
KDM5B inhibitor: inactive

What do the screens show for `O=C(Nc1cccnc1)c1ccnc(-c2nnc3ccc(Nc4ccccc4)nn23)c1`?
KDM5B inhibitor: inconclusive; SNCA expr inh: 39%[87.6 µM]; SNCA viab count: -15%[87.6 µM]; IP6K1 inh: -56*; IP6K1 conf: inconclusive

Results for COCCN(Cc1ccco1)C(=O)c1cc(S(C)(=O)=O)ccc1C ?
KDM5B inhibitor: inactive

Results for CC(C)(C)Cn1c(N)nc2ccc(-c3[nH]c(C(C)(C)C)nc3-c3ccc(F)cc3)nc21 ?
SNCA expr inh: 27µM*; SNCA viab count: inconclusive; IP6K1 inh: -25*; IP6K1 conf: 6%

Results for O=C(Nc1ccc(N2CCC(N3CCCCC3)CC2)c(C(=O)O)c1)c1ccccc1 ?
KDM5B inhibitor: inconclusive; SNCA expr inh: 15%; SNCA viab count: 4%; IP6K1 inh: -37*; IP6K1 conf: inconclusive

Results for COc1ccc(C(=O)CSc2nnc3c(=O)n(-c4cc(Cl)ccc4C)ccn23)cc1OC ?
KDM5B inhibitor: inactive

Results for COc1ccc(C2(CNC(=O)c3ccccc3)CCCCC2)cc1OC ?
KDM5B inhibitor: inactive

How did CCOC(=O)N1CCN(Cc2nc3cc(NC(=O)C(C)C)ccc3n2C(C)C)CC1 do in these assays?
KDM5B inhibitor: inactive; SNCA expr inh: -23%; SNCA viab count: -10%; IP6K1 inh: -36*; IP6K1 conf: 6%

Results for Cc1cccc(C)c1NC(=O)CN(C)S(=O)(=O)c1ccc2[nH]c3c(c2c1)CCCC3 ?
KDM5B inhibitor: inconclusive; SNCA expr inh: -16%; SNCA viab count: -3%; IP6K1 inh: -26*; IP6K1 conf: 21%

Results for O=C(Nc1nc2cccc(-c3ccc(CN4CCS(=O)(=O)CC4)cc3)n2n1)C1CC1 ?
SNCA expr inh: 52%; SNCA viab count: inconclusive; IP6K1 inh: -9; IP6K1 conf: 39%

Results for CN(C)C(=O)N1CCCn2nc(CNC(=O)c3ccc4[nH]ccc4c3)cc2C1 ?
KDM5B inhibitor: inconclusive; SNCA expr inh: -15%; SNCA viab count: 2%; IP6K1 inh: 24

What do the screens show for `COc1cc(OC)c(NC(=O)C2=C(C)C(=O)OC23CCCCCC3)cc1Cl`?
KDM5B inhibitor: inactive; SNCA expr inh: 18%; SNCA viab count: 2%; IP6K1 inh: -100*; IP6K1 conf: -13%

How did O=C(Nc1ccc2c(N3CCOCC3)ncnc2c1)c1cccc(Br)c1 do in these assays?
KDM5B inhibitor: inconclusive; SNCA expr inh: 39%; SNCA viab count: -22%; IP6K1 inh: 29

How did COc1cc2ccccc2cc1C(=O)Nc1ccc2oc(-c3cccc(C)c3)nc2c1 do in these assays?
KDM5B inhibitor: inconclusive; SNCA expr inh: 20%; SNCA viab count: 5%; IP6K1 inh: -28*; IP6K1 conf: 25%

What do the screens show for `COc1ccc(-c2cc(=O)n3[nH]c(C)c(-c4ccccc4)c3n2)cc1OC`?
KDM5B inhibitor: inactive

How did Cc1cccc(Nc2sc(C(=O)c3ccc(Cl)cc3)c(N)c2C(N)=O)c1 do in these assays?
KDM5B inhibitor: inconclusive; SNCA expr inh: 0%; SNCA viab count: -9%; IP6K1 inh: -39*; IP6K1 conf: -10%

How did N#CC(C(=O)CN1CCCC1)c1ccccc1 (configuration not stated) do in these assays?
KDM5B inhibitor: inactive

How did COCC1CCN(c2ccc(-c3nc(CCCc4ccccc4)no3)cn2)C1 (configuration not stated) do in these assays?
KDM5B inhibitor: 35µM*; SNCA expr inh: 92%; SNCA viab count: -4%; IP6K1 inh: -33*; IP6K1 conf: -12%

Results for CC(=O)c1ccc(NC(=O)CSc2nnc(N)s2)cc1 ?
KDM5B inhibitor: inactive; SNCA expr inh: 145%; SNCA viab count: -3%; IP6K1 inh: -31*; IP6K1 conf: -16%

Results for Cc1nn(-c2ccccc2)c(C)c1CN(C)S(=O)(=O)c1ccc(F)cc1 ?
KDM5B inhibitor: inactive

Results for Cc1ccc(OCCNC(=O)Cc2c[nH]c3ccccc23)c(C)c1 ?
KDM5B inhibitor: inactive

Results for COc1cccc(-c2cnc3[nH]cc(CC(=O)NCc4cccnc4)c3c2)c1 ?
KDM5B inhibitor: inconclusive; SNCA expr inh: 4%[87.6 µM]; SNCA viab count: 0%[87.6 µM]; IP6K1 inh: -27*; IP6K1 conf: inconclusive

Results for COc1ccc(S(=O)(=O)N2CC(n3cnnc3C3CC3)C2)cc1 ?
SNCA expr inh: -17%; SNCA viab count: -7%; IP6K1 inh: 8
